± gives the standard deviation. Whole data set: some 6,200 sequences, median “pre-steady-state target cleavage rate” near 0.29, cut for the highest 2% near 2. Many of the other results were omitted from the sample, so the highest values are more common in it than they were.
Tested on: MIWI (PIWIL1) piRISC loaded with piRNA #1 (30 nt)
Experiment: pre-steady-state target cleavage rate (min^-1); MIWI and MILI are mouse PIWI proteins and EfPiwi is from a freshwater sponge; tags in brackets are library labels; higher = faster piRNA-guided slicing of the target
Details: guide: piRNA #1 5'p-UGAGGUAGUAGGUUGUAUAGUAUCCAGAGG; auxiliary factor: 500 nM mouse GTSF1
Summary of the method: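 In Cleave-'n-Seq, a transcribed, DNA-blocked target RNA library (0.1 nM) was combined with 1 nM active affinity-purified piRISC bearing one synthetic guide, with or without 500 nM GTSF1 partner protein. Reactions ran in HEPES–potassium acetate buffer at 33 °C for 0–8 or 0–960 min. Uncleaved targets were sequenced and normalised to depth and to weakly complementary targets, three trials were pooled, and k3 was capped at 0.0001 min^-1. The pre-steady-state cleavage rate was obtained by fitting a burst-and-steady-state model.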

| Sequence | pre-steady-state target cleavage rate |
| --- | --- |
| GGAGACCAUACUAAUACAACCUACUACCUCA | 0.978 ± 0.08 |
| GGAGACCUAUCUUUUCAACCUACUACCUCA | 0.0982 ± 0.032 |
| GGACUGGAAACUAUACAACCUACUACCUCA | 1.44 ± 0.097 |
| GCUCUCGAUACUAUACAACCUACUACCACA | 2.17 ± 0.15 |
| GCUCUGCAUACUAUUCAACCUACUACCUCA | 1.93 ± 0.12 |
| GGAGUGGAUACUAUACAACCUACUCACCUCA | 0.793 ± 0.088 |
| CCUCUGGAUACCUAUACAACCUACUACCUCA | 1.18 ± 0.072 |
| GGAGACCUAUCUAUACAACCUACUCACCUCA | 0.537 ± 0.059 |
| GGAGUGUGAUACUAUACAACCUACUACCUCA | 1.81 ± 0.1 |
| GGAGACCUAUGUAUACAUCCUAGUACCUCA | 0.00528 ± 0.0014 |
| GGUCUGGAUUCUAAACAACCUACUACCUCA | 1.23 ± 0.071 |
| CCUCUGGUUACAAUACAACCUACUACCUCA | 2.15 ± 0.13 |
| CCUCAGGAUACUAUACAUCCUACUACCUCA | 2.03 ± 0.12 |
| GGUCUGGAUACUAUAUAACCUACUACCUCA | 1.86 ± 0.1 |
| GGAGACGAUACUAUAGAACCUACUACCUCA | 1.14 ± 0.066 |
| GGUCUGGUUACUAUACAACCUACUACCUCA | 1.87 ± 0.11 |
| GGAGACCUAACUAUAGAACCUACUACCUGA | 0.188 ± 0.066 |
| CCUCUCGAUACUAUACAACCUACUACCACA | 2.21 ± 0.12 |
| GCUCUGCAUACAAUACAACCUACUACCUCA | 1.82 ± 0.13 |
| GCUCUGGUUACUUUACAACCUACUACCUCA | 1.7 ± 0.089 |
| GGUCUUGGAUACUAUACAACCUACUACCUCA | 1.87 ± 0.11 |
| GCUCUGGAUACUAUACAACCUAAUACCUCA | 1.55 ± 0.12 |
| GGUCUGGUACUAUACAACCUACUACCUCA | 1.73 ± 0.11 |
| GCUCUGGAUACUAAAGAACCUACUACCUCA | 1.17 ± 0.087 |
| GCUCUGCAUACUAUACAACCUACUACCACA | 1.98 ± 0.18 |

| Sequence | pre-steady-state target cleavage rate |
| --- | --- |
| GGUCUUGAUACUAUACAACCUACUACCUCA | 1.87 ± 0.11 |
| GCUCUCGAUACUAUACAACCUACUACCUGA | 1.07 ± 0.11 |
| CCUCUGGAUACUAUACAACCUACUACCUCG [g2:g30:cont:t1G] | 1.32 ± 0.094 |
| GGAGACCUAACUAUACAACAUACUACCUCA | 0.303 ± 0.036 |
| GGUCUGGAUACUAUUCAACCUACUACCACA | 0.506 ± 0.045 |
| GCUCUGGAUACUAAUACAACCUACUACCUCA | 1.49 ± 0.09 |
| GGUCAGGAUACUAAACAACCUACUACCUCA | 1.74 ± 0.096 |
| GCUCUGGAAACUAUACAACCUACUACCACA | 1.42 ± 0.15 |
| CCUCUCGAUACUAUUCAACCUACUACCUCA | 2.27 ± 0.15 |
| CCUCUGGAUAAUAUACAACCUACUACCUCA | 2.06 ± 0.12 |
| GGAGACCUAACUAUACAACCUACUACCCCA | 0.867 ± 0.099 |
| GCUCUGGUUACUAUACAACCUACUACCUCA | 2.1 ± 0.12 |
| GGAGACCAUACAAUACAACCUACUAGCUCA | 0.486 ± 0.067 |
| CCUCAGGAUACUUUACAACCUACUACCUCA | 2.1 ± 0.13 |
| GCUCUGGUUACUAUUCAACCUACUACCUCA | 1.88 ± 0.12 |
| CCUCUGGAUACUAUACAACCACUACCUCA | 0.033 ± 0.0096 |
| CCUCUCGAUACUAUACAACCUACAACCUCA | 1.34 ± 0.077 |
| GGAGACCAAACUAUACAACCUAGUACCUCA | 0.226 ± 0.033 |
| GGUCUGCUUACUAUACAACCUACUACCUCA | 1.74 ± 0.12 |
| GGAGUGGUUACUAUAGAACCUACUACCUCA | 1.24 ± 0.08 |
| GCACUGGAAACUAUACAACCUACUACCUCA | 1.82 ± 0.089 |
| GGUCUGGAUACUAUACAACCUACUACCUCU [g2:g28:cont:t1U] | 1.59 ± 0.11 |
| GGAGACCUAUGUAUACAACCUACUACUCA | 0.00349 ± 0.0019 |
| CCUCUGGAUCCUAUACAACCUACUACCUCA | 1.38 ± 0.14 |
| GGUCUCGAUACUAAACAACCUACUACCUCA | 1.68 ± 0.12 |
